Measured values as given in publication PMC7862700, “An all-to-all approach to the identification of sequence-specific readers for epigenetic DNA modifications on cytosine”.

Tests used:
Test in all cases: DAPPL (digital affinity profiling via proximity ligation, sequencing); 10 mM Tris-HCl pH 7.5, 50 mM NaCl, 1 mM DTT, 4% glycerol, room temperature, 30 min; GST-TFs on glutathione beads, 16-mer random dsDNA library, 0.1% formaldehyde crosslink after washing; high values mean tight binding
[1] = target: T1, FEV (Homo sapiens, UniProt Q99581 1-238); conditions: protein: recombinant; tags: N-terminal GST; dsDNA, one strand shown
T1 sequence: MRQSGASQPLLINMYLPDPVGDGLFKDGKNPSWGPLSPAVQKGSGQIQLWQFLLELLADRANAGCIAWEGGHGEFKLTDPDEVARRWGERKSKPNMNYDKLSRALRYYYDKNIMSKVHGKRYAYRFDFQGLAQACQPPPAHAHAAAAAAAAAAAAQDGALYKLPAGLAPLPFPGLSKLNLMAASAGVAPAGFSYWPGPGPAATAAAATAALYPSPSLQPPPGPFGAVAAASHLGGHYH
Method in brief: (§1)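 Pools of DNA-barcoded human transcription factors, expressed in yeast as GST fusions on glutathione beads and combined with a tag-only sample, were incubated with 200 nmole of a 16-mer random double-stranded DNA library. Incubation took 30 min at room temperature in Tris/NaCl/DTT/glycerol buffer and was followed by washing, 0.1% formaldehyde crosslinking, proximity ligation (BsaI/T4 ligase, 1 h, 37 °C), PCR amplification and sequencing on an Illumina NextSeq500. Binding signal is the ratio of a hexamer's read frequency for a factor to its frequency for the tag-only sample.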

[2] = target: ETV5 (Homo sapiens, UniProt P41161 1-510); conditions: protein: recombinant; tags: N-terminal GST; dsDNA, one strand shown
Method in brief: as §1

[3] = target: HSF1 (Homo sapiens, UniProt Q00613 1-529); conditions: protein: recombinant; tags: N-terminal GST; chain copies: 3; dsDNA, one strand shown
Method in brief: as §1

[4] = target: T2, SPIC (Homo sapiens, UniProt Q8N5J4 1-248); conditions: protein: recombinant; tags: N-terminal GST; dsDNA, one strand shown
T2 sequence: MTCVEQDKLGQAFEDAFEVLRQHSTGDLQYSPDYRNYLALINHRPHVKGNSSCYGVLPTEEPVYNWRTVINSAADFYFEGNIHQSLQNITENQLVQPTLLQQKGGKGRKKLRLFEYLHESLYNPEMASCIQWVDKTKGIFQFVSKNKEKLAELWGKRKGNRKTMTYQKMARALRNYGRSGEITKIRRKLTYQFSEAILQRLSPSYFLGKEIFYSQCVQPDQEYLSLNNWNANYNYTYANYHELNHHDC
Method in brief: as §1

[5] = target: ELF4 (Homo sapiens, UniProt Q99607 1-663); conditions: protein: recombinant; tags: N-terminal GST; dsDNA, one strand shown
Method in brief: as §1

[6] = target: T3, ELK4 (Homo sapiens, UniProt P28324-2 1-405); conditions: protein: recombinant; tags: N-terminal GST; dsDNA, one strand shown
T3 sequence: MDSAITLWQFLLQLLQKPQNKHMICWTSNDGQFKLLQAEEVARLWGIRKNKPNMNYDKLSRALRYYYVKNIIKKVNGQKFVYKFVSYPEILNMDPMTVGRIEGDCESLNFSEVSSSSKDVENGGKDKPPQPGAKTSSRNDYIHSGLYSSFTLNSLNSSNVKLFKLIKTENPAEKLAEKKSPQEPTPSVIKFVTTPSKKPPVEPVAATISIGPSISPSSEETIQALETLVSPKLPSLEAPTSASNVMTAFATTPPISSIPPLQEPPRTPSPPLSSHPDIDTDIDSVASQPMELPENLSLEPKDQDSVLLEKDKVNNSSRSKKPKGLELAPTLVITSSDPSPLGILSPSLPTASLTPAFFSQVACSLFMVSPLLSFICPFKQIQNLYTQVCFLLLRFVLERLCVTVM
Method in brief: as §1

[7] = target: T4, ETV2 (Homo sapiens, UniProt O00321 1-342); conditions: protein: recombinant; tags: N-terminal GST; dsDNA, one strand shown
T4 sequence: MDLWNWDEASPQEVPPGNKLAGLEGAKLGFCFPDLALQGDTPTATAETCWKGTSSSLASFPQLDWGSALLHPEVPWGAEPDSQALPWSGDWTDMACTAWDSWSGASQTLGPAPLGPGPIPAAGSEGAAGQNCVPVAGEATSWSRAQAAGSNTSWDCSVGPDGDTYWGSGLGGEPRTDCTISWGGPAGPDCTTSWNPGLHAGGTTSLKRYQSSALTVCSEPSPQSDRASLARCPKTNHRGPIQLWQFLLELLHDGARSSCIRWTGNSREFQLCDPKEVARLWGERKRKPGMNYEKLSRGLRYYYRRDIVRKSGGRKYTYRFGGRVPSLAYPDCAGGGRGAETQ
Method in brief: as §1

[8] = target: T5, ELF3 (Homo sapiens, UniProt P78545 1-371); conditions: protein: recombinant; tags: N-terminal GST; dsDNA, one strand shown
T5 sequence: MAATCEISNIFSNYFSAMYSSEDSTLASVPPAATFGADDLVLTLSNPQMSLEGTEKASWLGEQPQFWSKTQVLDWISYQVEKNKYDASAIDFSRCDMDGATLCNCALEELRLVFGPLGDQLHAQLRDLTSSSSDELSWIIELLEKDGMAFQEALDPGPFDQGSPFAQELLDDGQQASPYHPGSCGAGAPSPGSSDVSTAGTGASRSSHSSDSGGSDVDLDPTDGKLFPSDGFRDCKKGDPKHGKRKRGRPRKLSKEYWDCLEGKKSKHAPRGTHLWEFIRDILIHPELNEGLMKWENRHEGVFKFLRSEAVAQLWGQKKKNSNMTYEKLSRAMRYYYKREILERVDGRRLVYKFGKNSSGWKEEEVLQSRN
Method in brief: as §1

[9] = target: CRX (Homo sapiens, UniProt O43186 1-299); conditions: protein: recombinant; tags: N-terminal GST; dsDNA, one strand shown
Method in brief: as §1

[10] = target: ETV1 (Homo sapiens, UniProt P50549 1-477); conditions: protein: recombinant; tags: N-terminal GST; dsDNA, one strand shown
Method in brief: as §1

Chain of CRX (O43186 whole entry): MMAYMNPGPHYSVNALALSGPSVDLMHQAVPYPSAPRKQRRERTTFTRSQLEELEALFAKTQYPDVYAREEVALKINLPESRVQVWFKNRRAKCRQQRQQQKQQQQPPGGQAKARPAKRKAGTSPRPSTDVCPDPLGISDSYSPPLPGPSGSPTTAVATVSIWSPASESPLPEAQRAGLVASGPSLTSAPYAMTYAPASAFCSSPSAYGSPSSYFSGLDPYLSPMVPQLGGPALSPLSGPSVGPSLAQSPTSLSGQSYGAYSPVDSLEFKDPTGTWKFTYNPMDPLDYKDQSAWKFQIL
Chain of ETV1 (P50549 whole entry): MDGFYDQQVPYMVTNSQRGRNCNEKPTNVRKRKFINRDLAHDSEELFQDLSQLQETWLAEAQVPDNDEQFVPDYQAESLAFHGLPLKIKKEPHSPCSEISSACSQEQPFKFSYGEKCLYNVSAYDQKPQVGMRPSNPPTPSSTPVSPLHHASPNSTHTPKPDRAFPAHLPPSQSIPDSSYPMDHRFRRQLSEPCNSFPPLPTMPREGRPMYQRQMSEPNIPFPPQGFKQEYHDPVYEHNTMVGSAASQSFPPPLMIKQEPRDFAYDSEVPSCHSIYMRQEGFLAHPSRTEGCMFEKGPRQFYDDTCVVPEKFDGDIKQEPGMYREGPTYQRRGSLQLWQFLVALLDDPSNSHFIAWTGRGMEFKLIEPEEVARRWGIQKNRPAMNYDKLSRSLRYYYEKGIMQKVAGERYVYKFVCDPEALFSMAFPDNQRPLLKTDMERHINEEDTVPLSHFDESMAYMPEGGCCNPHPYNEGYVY
Chain of ETV5 (P41161 whole entry): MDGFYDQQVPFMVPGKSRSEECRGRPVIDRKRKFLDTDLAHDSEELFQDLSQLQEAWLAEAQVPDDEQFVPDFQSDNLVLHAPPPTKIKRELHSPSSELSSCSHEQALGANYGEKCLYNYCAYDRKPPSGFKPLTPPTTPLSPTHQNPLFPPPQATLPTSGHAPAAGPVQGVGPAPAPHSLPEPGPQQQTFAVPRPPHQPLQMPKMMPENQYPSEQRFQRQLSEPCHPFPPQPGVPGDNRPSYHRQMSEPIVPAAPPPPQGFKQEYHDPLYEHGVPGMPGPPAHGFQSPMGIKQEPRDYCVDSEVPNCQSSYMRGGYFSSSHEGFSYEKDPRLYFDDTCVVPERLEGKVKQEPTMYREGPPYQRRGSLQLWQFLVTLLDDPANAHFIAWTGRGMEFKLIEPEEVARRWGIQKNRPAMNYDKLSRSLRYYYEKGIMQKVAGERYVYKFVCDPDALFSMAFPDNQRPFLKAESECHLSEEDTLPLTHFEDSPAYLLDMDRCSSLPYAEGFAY
Chain of ELF4 (Q99607 whole entry): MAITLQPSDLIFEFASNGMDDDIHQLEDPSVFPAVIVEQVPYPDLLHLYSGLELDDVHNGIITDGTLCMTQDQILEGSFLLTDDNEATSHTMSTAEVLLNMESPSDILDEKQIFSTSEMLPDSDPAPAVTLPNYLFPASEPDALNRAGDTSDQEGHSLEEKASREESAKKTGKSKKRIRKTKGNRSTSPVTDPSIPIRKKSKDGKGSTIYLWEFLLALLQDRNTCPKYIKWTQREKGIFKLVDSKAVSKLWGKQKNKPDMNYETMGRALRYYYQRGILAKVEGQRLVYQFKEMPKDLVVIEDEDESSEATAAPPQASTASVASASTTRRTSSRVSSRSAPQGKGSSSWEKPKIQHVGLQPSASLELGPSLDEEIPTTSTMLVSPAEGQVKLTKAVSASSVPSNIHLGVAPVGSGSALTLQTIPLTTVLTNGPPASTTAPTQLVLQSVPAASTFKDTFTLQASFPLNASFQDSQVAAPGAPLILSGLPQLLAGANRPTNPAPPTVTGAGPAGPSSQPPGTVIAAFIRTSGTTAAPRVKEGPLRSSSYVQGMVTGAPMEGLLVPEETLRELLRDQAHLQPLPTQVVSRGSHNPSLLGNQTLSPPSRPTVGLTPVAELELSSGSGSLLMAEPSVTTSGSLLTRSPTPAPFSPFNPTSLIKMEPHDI
Chain of HSF1 (Q00613 whole entry): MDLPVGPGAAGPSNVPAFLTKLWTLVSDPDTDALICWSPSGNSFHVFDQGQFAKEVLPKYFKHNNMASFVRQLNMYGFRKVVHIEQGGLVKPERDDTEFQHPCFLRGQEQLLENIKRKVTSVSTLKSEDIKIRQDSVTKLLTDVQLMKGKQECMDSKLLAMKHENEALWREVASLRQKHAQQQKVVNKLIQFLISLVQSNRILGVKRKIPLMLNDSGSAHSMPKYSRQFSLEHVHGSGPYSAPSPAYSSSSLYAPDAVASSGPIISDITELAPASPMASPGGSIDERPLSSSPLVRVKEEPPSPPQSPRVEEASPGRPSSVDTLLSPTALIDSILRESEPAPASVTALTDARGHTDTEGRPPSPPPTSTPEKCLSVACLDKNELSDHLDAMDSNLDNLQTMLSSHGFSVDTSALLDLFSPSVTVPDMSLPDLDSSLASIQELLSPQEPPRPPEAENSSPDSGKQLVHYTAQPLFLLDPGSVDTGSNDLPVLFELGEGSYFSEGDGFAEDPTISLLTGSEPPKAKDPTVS

Sequence: ATAGAT
- binding signal [1]: 1.15 fold enrichment (6-mer frequency, TF over GST control)
- binding signal [2]: 1.11 fold enrichment (6-mer frequency, TF over GST control)
- binding signal [3]: 1.42 fold enrichment (6-mer frequency, TF over GST control)
- binding signal [4]: 1.2 fold enrichment (6-mer frequency, TF over GST control)
- binding signal [5]: 1.17 fold enrichment (6-mer frequency, TF over GST control)
- binding signal [6]: 1.13 fold enrichment (6-mer frequency, TF over GST control)
- binding signal [7]: 1.19 fold enrichment (6-mer frequency, TF over GST control)
- binding signal [8]: 1.13 fold enrichment (6-mer frequency, TF over GST control)
- binding signal [9]: 1.49 fold enrichment (6-mer frequency, TF over GST control)
- binding signal [10]: 1.19 fold enrichment (6-mer frequency, TF over GST control)
